# Experimental data from PubChem BioAssay (Tox21).
# Values joined by “and” are separate entries in the source; they are usually repeats but may differ in a detail not shown here. Equal entries are not always repeated. Records with an inconclusive call do not appear. A call without a number means that no potency is given here. Active and inactive are the calls of the source. Calls come from the whole dose curve; as a rule, active = well fitted cell-killing curve with a large enough effect in the repeat runs; inconclusive = weak or mixed curves, or effect the other way; inactive = flat fitted curve, though single readings scatter.
# Experiment: qHTS assay to identify small molecule agonists of the constitutive androstane receptor (CAR) signaling pathway - cell viability counter screen (AID 1224836); note: nearly all actives have a fitted effect of over 45% in size
# Conditions: HepG2-CYP2B6-hCAR viability, CellTiter-Fluor, 23 h, PK11195 added to every well; series mostly up to 92.4 µM
# Source text: U.S. Tox21 Program National Center for Advancing Translational Sciences [NCATS] NIH Chemical Genomics Center [NCGC] U.S. Environmental Protection Agency [EPA] National Institutes of Environmental Health Sciences [NIEHS] National Toxicology Program [NTP] U.S. Food and Drug Administration [FDA] Tox21 Assay Overview: The constitutive androstane receptor (CAR) is a nuclear receptor which regulates multiple drug metabolizing enzymes (DMEs) and transporters. Activating CAR will generally increase the transcription and subsequent translation of CYP2B6 and CYP3A4. These two DMEs represent about 50% of the drug metabolizing potential in the body. […] Recently, there have also been studies performed indicating CARs role in energy metabolism and cancer therapy. Therefore, inducing CARs activity could have a potential effect on diabetes and cancer. Identifying environmental toxins and compounds which modulate CAR, through the use of the Tox21 10K compound collection, will be an important step in determining the toxicity and potential therapeutic effects these factors will have on the human body. To differentiate true CAR agonists from cytotoxic substances, the assay is multiplexed with a cell viability assay.
# Tox21 Assay Protocol Summary: A double-stable (hCAR and CYP2B6-2.2kb) transfected cell line, derived from human hepatoma (HepG2) cells, was utilized for the duration of the quantitative high-throughput screens. The HepG2-CYP2B6-hCAR cells were dispensed at 2500 cells/4 uL/well in 1536-well white solid bottom plates using a Multidrop Combi. After the assay plates were incubated at 37 C/5% CO2 for 4 hrs, 23 nL of compounds at 15 concentrations (from 5-48 columns) or positive control (from 1 to 4 columns) were transferred to the assay plates using a Pintool station. One uL of PK11195 (final concentration = 0.75 uM) was added, using a Flying Reagent Dispenser, inside each well. After a 23 hr incubation period at 37 C/5% CO2, 1 uL of CellTiter-Fluor reagent was added into each well of the assay plates using a Flying Reagent Dispenser. The fluorescence intensity in the plates was then measured using a ViewLux plate reader.
# Potency is the fitted concentration of half-maximal effect.
row,Structure (SMILES),Potency
1,CNC(=O)Oc1cccc2c1OC(C)(C)C2,inactive
2,CCCCSP(=O)(SCCCC)SCCCC,inactive
3,N#CC(c1ccccc1)c1ccccc1,inactive
4,CC[n+]1c(-c2ccccc2)c2cc(N)ccc2c2ccc(N)cc21,48.3 µM (active)
5,CC(C)(c1ccc(OCC2CO2)cc1)c1ccc(OCC2CO2)cc1 (stereo not given),inactive
6,O=C(O)c1nn(Cc2ccc(Cl)cc2Cl)c2ccccc12,inactive
7,CCC[CH2][Sn]([Cl])([CH2]CCC)[CH2]CCC,546 nM (active) and 545 nM (active)
8,CCC/C=N/O,inactive
9,CC1(C)Cc2cccc(O)c2O1,inactive
10,O=C1C(Cl)=C(Cl)C(=O)c2ccccc21,inactive
11,C[N+](C)(C)C,inactive
12,CC1=C(C(=O)Nc2ccccc2)SCCO1,inactive
13,CC(C)(C#N)N=NC(C)(C)C#N,inactive
14,Clc1cccc(C(Cl)(Cl)Cl)n1,inactive
15,O=S(=O)(O)C(F)(F)C(F)(F)C(F)(F)C(F)(F)C(F)(F)C(F)(F)C(F)(F)C(F)(F)F,inactive
16,C=C(C)C#N,inactive
17,CNC(=O)CSP(=S)(OC)OC,inactive
18,CCOP(=S)(OCC)SCn1c(=O)oc2cc(Cl)ccc21,inactive
19,COP(=S)(OC)SCn1nnc2ccccc2c1=O,inactive
20,CC(O)CN(CC(C)O)CC(C)O (stereo not given),inactive

row,Structure (SMILES),Potency
1,O=NN(c1ccccc1)c1ccccc1,inactive
2,Oc1ccc(Cl)cc1Cc1ccccc1,inactive
3,c1ccc(C2CO2)cc1 (stereo not given),inactive
4,CCNc1nc(Cl)nc(NC(C)(C)C#N)n1,inactive
5,CC(C)CON=O,inactive
6,Clc1cccc(Cl)c1,inactive
7,Cc1cc(Cl)ccc1N=CN(C)C,inactive
8,Cc1ccc(N=CN(C)C=Nc2ccc(C)cc2C)c(C)c1,inactive
9,O=P(OCCCl)(OCCCl)OCCCl,inactive
10,CCOP(=S)(OCC)OP(=S)(OCC)OCC,inactive
11,CCCCOCCOC(C)=O,inactive
12,CCCCCCCCCCCCCl,inactive
13,Nc1ccc2ccccc2c1,inactive
14,Clc1ccc(C(Cl)(Cl)Cl)cc1,inactive
15,c1ccc2c(c1)Nc1ccccc1S2,inactive
16,CCOP(=O)(OCC)OCC,inactive
17,Brc1ccc(Br)cc1,inactive
18,CCC[CH2][Sn]([Cl])([Cl])[CH2]CCC,0.874 µM (active)
19,S=c1[nH]c2ccccc2[nH]1,inactive
20,ClC(Cl)=C(Cl)C(Cl)=C(Cl)Cl,inactive
